Test results as given in the supplement of paper PMC10981050.
Several values for one entry are separate records, joined by “and”; a condition that tells them apart may be missing. Identical values can stand only once. Counter-ions that a name gives are not always drawn.

Experiments:
Test in all cases: cell viability relative to vehicle control; higher = less cytotoxic
Settings in all cases: 10 µM
[1] = tested on: K562
Summary of the method: (§1)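 After removal of identity-inconsistent compounds, the Selleck bioactive, kinase and epigenetic probe libraries were screened on CRISPR-edited mutant clones and isogenic wild-type clones of four leukaemia lines. Plates were 384-well, each well holding 2000 cells in 50 µL medium and receiving a single 10 µM acoustically dispensed dose. CellTiter-Glo luminescence was read 48 h later, after the supernatant was taken off. Genedata Screener was used to express viability as percent of the on-plate vehicle control.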

[2] = tested on: MARIMO
Summary of the method: as §1

[3] = tested on: MOLM14
Summary of the method: as §1

[4] = tested on: OCI-AML2
Summary of the method: as §1

| SMILES | cell viability ([1]; SRSF2 genotype: SRSF2 P95H/wt) | cell viability ([1]; SRSF2 genotype: SRSF2 wt/wt) | cell viability ([2]; SRSF2 genotype: SRSF2 P95H/wt) | cell viability ([2]; SRSF2 genotype: SRSF2 wt/wt) | cell viability ([3]; SRSF2 genotype: SRSF2 P95H/wt) | cell viability ([3]; SRSF2 genotype: SRSF2 wt/wt) | cell viability ([4]; SRSF2 genotype: P95H/wt) | cell viability ([4]; SRSF2 genotype: wt/wt) |
| --- | --- | --- | --- | --- | --- | --- | --- | --- |
| Cn1ncc(Cl)c1-c1cc(C(=O)N[C@H](CN)Cc2cccc(F)c2)sc1Cl | 49.3% and 45.9% | 51% | 67.5% | 63.7% | 34.9% | 37.3% | 33.6% | 48.6% |
| C[C@@]1(CO)C[C@@H](O)C[C@@]2(C)[C@@H]3CC[C@](C)([C@@H](O)CO)C=C3CC[C@H]12 [Kirenol] | 98.1% and 101% | 97.7% | 89.3% | 96.2% | 107% | 104% | 94.6% | 101% |
| COc1ccc(CC(C)NCC(O)c2ccc(O)c(NC=O)c2)cc1 (stereo not drawn) [Formoterol hemifumarate] | 97.2% and 93.9% | 91.5% | 89.5% | 98.5% | 86.6% | 85.8% | 106% | 101% |
| Cn1cc(-c2[nH]c3cc(NC(=O)[C@H](N)C4CCCCC4)cc4c3c2C=NNC4=O)cn1 | 2.84% and 6.35% | 4.41% | 32.7% | 26.9% | 0.83% | 0.37% | 5.09% | 8.02% |
| COC(=O)c1ccccc1O [Methyl salicylate] | 101% and 96.7% | 94.8% | 99.2% | 104% | 96.3% | 104% | 94.3% | 102% |
| CC1(C)O[C@H]1COc1c2ccoc2cc2oc(=O)ccc12 [Oxypeucedanin] | 93.6% and 100% | 97.6% | 92.1% | 93.2% | 93.6% | 101% | 81.9% | 93.4% |
| CCCCCCCCCCCCCCCC(=O)OC [Methyl palmitate] | 103% and 99.7% | 100% | 99% | 92.7% | 103% | 97.7% | 102% | 98.1% |
| C=C1[C@H](CO)[C@@H](O)C[C@@H]1n1cnc2c(=O)[nH]c(N)nc21 [Entecavir hydrate] | 106% and 109% | 106% | 101% | 96.7% | 94.7% | 106% | 87.7% | 94.7% |
| Cn1cc(C(=O)[C@@H]2CCc3[nH]cnc3C2)c2ccccc21 [Ramosetron Hydrochloride] | 92.3% and 92.8% | 81.9% | 91.2% | 94.8% | 96.2% | 94.1% | 92.2% | 89.9% |
| CC[C@@H]([C@H](C)O)n1ncn(-c2ccc(N3CCN(c4ccc(OC[C@@H]5CO[C@@](Cn6cncn6)(c6ccc(F)cc6F)C5)cc4)CC3)cc2)c1=O [Posaconazole] | 55.7% and 75.6% | 87% | 55.6% | 59% | 62.2% | 85.5% | 18.1% | 23.9% |
| C[C@@]12CC[C@@H]3[C@@](CC[C@H]4[C@@]3(C)CCC[C@@]4(C)C(=O)O)(CC1=O)C2 [Iso-Steviol] | 100% and 92.9% | 96.7% | 99.4% | 107% | 95% | 94.7% | 88.3% | 101% |
| O=Cc1ccc(O[C@@H]2O[C@H](CO)[C@@H](O)[C@@H](O)[C@H]2O)cc1 [Helicide] | 99% and 102% | 103% | 96% | 99.9% | 97.8% | 104% | 99.8% | 96.5% |
| CCN(CC)c1ccc2cc(C(=O)O)c(=O)oc2c1 [7-(Diethylamino)coumarin-3-carboxylic acid] | 112% and 101% | 105% | 95.4% | 108% | 98% | 110% | 100% | 103% |
| CC(C)=CCC[C@](C)(O[C@@H]1O[C@H](CO[C@@H]2O[C@H](CO)[C@@H](O)[C@H](O)[C@H]2O)[C@@H](O)[C@H](O)[C@H]1O)[C@H]1CC[C@]2(C)[C@@H]1[C@H](O)C[C@@H]1[C@@]3(C)CC[C@H](O[C@@H]4O[C@H](CO)[C@@H](O)[C@H](O)[C@H]4O)C(C)(C)[C@@H]3CC[C@]12C [Gypenoside XVII] | 112% and 100% | 109% | 108% | 103% | 110% | 106% | 106% | 106% |
| CCCCOc1ccc(C(=O)CCN2CCCCC2)cc1 [Dyclonine hydrochloride] | 80.7% and 80.8% | 80.6% | 77.8% | 68.7% | 49.2% | 76.4% | 64.5% | 64.2% |
| C=CCc1cc(OC)c(OC)c(OC)c1 [Elemicin] | 106% and 105% | 113% | 111% | 104% | 105% | 109% | 109% | 123% |
| Nc1nccc(Oc2ccc(NC(=O)c3c[nH]cc(-c4ccc(F)cc4)c3=O)cc2F)c1Cl | 76.3% and 90.6% | 80.8% | 96.2% | 110% | 19.9% | 14.8% | 41.8% | 43.6% |
| COC(=O)CCC(=O)CN [Methyl Aminolevulinate Hydrochloride] | 94.6% and 91.5% | 99% | 92.2% | 94.4% | 95% | 97.2% | 93.9% | 102% |

| SMILES | cell viability ([1]; SRSF2 genotype: SRSF2 P95H/wt) | cell viability ([1]; SRSF2 genotype: SRSF2 wt/wt) | cell viability ([2]; SRSF2 genotype: SRSF2 P95H/wt) | cell viability ([2]; SRSF2 genotype: SRSF2 wt/wt) | cell viability ([3]; SRSF2 genotype: SRSF2 P95H/wt) | cell viability ([3]; SRSF2 genotype: SRSF2 wt/wt) | cell viability ([4]; SRSF2 genotype: P95H/wt) | cell viability ([4]; SRSF2 genotype: wt/wt) |
| --- | --- | --- | --- | --- | --- | --- | --- | --- |
| CC1(C)S[C@@H]2[C@H](NC(=O)[C@H](N)c3ccc(O)cc3)C(=O)N2[C@H]1C(=O)O [Amoxicillin (Amoxycillin)] | 97.3% and 90.7% | 91.7% | 91.2% | 98.5% | 99.7% | 100% | 92.4% | 105% |
| COC(=O)c1ccc2c(c1)nc(NC(=O)c1ccccc1)n2CCCc1ccccc1 | 77.8% and 75.4% | 79.5% | 70.1% | 91.6% | 87.9% | 93.7% | 64.5% | 68.7% |
| O=c1cc(CN2CCOCC2)occ1OCCCCCSc1ccnc2cc(C(F)(F)F)ccc12 | 59.9% and 65.2% | 60.1% | 49.4% | 37.7% | 58.9% | 68.5% | 27.6% | 34.3% |
| CCn1cc(-c2cccc(C(F)(F)F)c2)c2sc(C(=N)NC3CCS(=O)(=O)CC3)cc2c1=O | 68.1% and 71.5% | 69.9% | 55.8% | 45.3% | 27% | 32.3% | 22.6% | 42.1% |
| CN(C)CC[C@H](CSc1ccccc1)Nc1ccc(S(=O)(=O)NC(=O)c2ccc(N3CCN(Cc4ccccc4-c4ccc(Cl)cc4)CC3)cc2)cc1[N+](=O)[O-] | 49.5% and 28.1% | 72.7% | 0.46% | 1.66% | 0.15% | 2% | 0.19% | 3.31% |
| CC(C)(c1ccc(OCC(O)CO)cc1)c1ccc(OCC(O)CCl)cc1 (stereo not drawn) | 82.3% and 81.7% | 85.8% | 83.5% | 104% | 86% | 90.9% | 84.8% | 86.5% |
| CC(=O)Oc1cc2c(s1)CCN(C(C(=O)C1CC1)c1ccccc1F)C2 (stereo not drawn) [Prasugrel (Effient)] | 26.1% and 36.8% | 32.7% | 9.74% | 14.8% | 23.1% | 6.67% | 20.9% | 23.1% |
| CO[C@H]1O[C@@H]2O[C@@]3(C)CC[C@H]4[C@H](C)CC[C@@H]([C@H]1C)[C@@]24OO3 [Artemether] | 84.4% and 83.7% | 80.4% | 81% | 90.5% | 85.6% | 90.1% | 86.3% | 86.6% |
| O=C(O)c1ccccc1-c1c2cc(Br)c(=O)c(Br)c-2oc2c(Br)c(O)c(Br)cc12 [Eosin Y Disodium] | 97.2% and 95.8% | 90.1% | 96% | 92.8% | 85.3% | 93.6% | 91.7% | 93.4% |
| Cn1cncc1[C@@](N)(c1ccc(Cl)cc1)c1ccc2c(c1)c(-c1cccc(Cl)c1)cc(=O)n2C [Tipifarnib (Zarnestra)] | 24.9% and 31.7% | 34.7% | 34.5% | 32.9% | 29.9% | 20.2% | 19.9% | 26% |
| N=C(N)NC(=N)NCCc1ccccc1 [Phenformin hydrochloride] | 84.6% and 93.3% | 91.7% | 93.2% | 98.2% | 101% | 94.9% | 86% | 89.3% |
| CO[C@]1(CC[C@@H](C)CO[C@@H]2O[C@H](CO)[C@@H](O)[C@H](O)[C@H]2O)O[C@H]2C[C@H]3[C@@H]4CC=C5C[C@@H](O[C@@H]6O[C@H](CO)[C@@H](O[C@@H]7O[C@@H](C)[C@H](O)[C@@H](O)[C@H]7O)[C@H](O)[C@H]6O[C@@H]6O[C@@H](C)[C@H](O)[C@@H](O)[C@H]6O)CC[C@]5(C)[C@H]4CC[C@]3(C)[C@H]2[C@@H]1C [Methylprotodioscin] | 0.68% and 0.5% | 1.3% | 0.54% | 0.79% | 0.52% | 0.56% | 0.5% | 0.54% |
| Nc1nc(F)nc2c1ncn2[C@@H]1O[C@H](COP(=O)(O)O)[C@@H](O)[C@@H]1O [Fludarabine Phosphate (Fludara)] | 105% and 112% | 98.7% | 64.2% | 84.9% | 88.1% | 101% | 6.47% | 10.8% |
| C[C@H](CCC(=O)NCC(=O)O)[C@H]1CC[C@H]2[C@@H]3[C@H](O)C[C@@H]4C[C@H](O)CC[C@]4(C)[C@H]3C[C@H](O)[C@]12C [Glycocholic acid] | 107% and 108% | 109% | 106% | 102% | 100% | 109% | 117% | 98% |
| OCC1OC(OC2OC(CO)C(O)C(O)C2O)C(O)C(O)C1O [D-(+)-Trehalose Anhydrous] | 109% and 105% | 114% | 111% | 99.1% | 107% | 107% | 99.6% | 102% |
| Cc1cccc(C)c1NC(=O)C1CCCCN1C (stereo not drawn) [Mepivacaine HCl] | 105% and 102% | 111% | 106% | 95.3% | 96.5% | 102% | 108% | 99% |
| O=C(COc1ccc(Cl)cc1)NC1CCC(NC(=O)COc2ccc(Cl)cc2)CC1 (stereo not drawn) [ISRIB (trans-isomer)] | 96.3% and 97.5% | 100% | 103% | 102% | 107% | 98.7% | 99.2% | 95.9% |
| CCC(C(=O)O)c1ccc(N2Cc3ccccc3C2=O)cc1 (stereo not drawn) [Indobufen] | 92.1% and 90.3% | 102% | 91.3% | 100% | 96.6% | 101% | 92.2% | 98.3% |
